# For part of these data: Measured potencies and affinities stand elsewhere. Active and inactive are the calls of the source.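 The calls were made as follows, unless noted: active = calcium signal rise above buffer-control mean plus 5 SD in both duplicates, and also a hit in the primary screen; inactive = the rest.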
# Experiments:
# [1] = test system: TRPC4 beta (transient receptor potential cation channel C4), mouse; experiment: activators of mouse TRPC4 channel, confirmation, cell-based, Fluo4 calcium, HEK293 TRPC4beta/mu-opioid, duplicates, 10 µM (AID 2426;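 active = fluorescence ratio normalized to control raised more than 50% in primary screen plus both repeat runs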;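 as to activation: percent rise of integrated ratio over buffer wells lacking compound which define 0%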); details: Fluo4 calcium fluorescence, at 10 µM; active compounds read high
# [2] = test system: transient receptor potential cation channel C4 beta (TRPC4), mouse; experiment: activators of mouse TRPC4 channel, confirmation, cell-based, second round, Fluo4, HEK293 TRPC4beta/mu-opioid, 1 µM (AID 2461;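 active = primary screen active and over 50% activation in each of two duplicate runs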); details: Fluo4 calcium fluorescence, at 1 µM; active compounds read high
# [3] = test system: TRPC4 (transient receptor potential cation channel C4 beta), mouse; experiment: positive allosteric modulators of mouse TRPC4, confirmation, cell-based, second round, Fluo-4, HEK293 TRPC4beta/mu-opioid, 1 µM (AID 2554;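 active = primary screen hit whose fluorescence ratio, in both repeats, exceeds the weak agonist control mean by 3 SD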); details: DAMGO EC20, Fluo-4 calcium flux, at 1 µM; active compounds read high
# [4] = test system: TRPC4 beta (transient receptor potential cation channel C4), mouse; experiment: positive allosteric modulators of mouse TRPC4, confirmation, cell-based, Fluo-4, HEK293 TRPC4beta/mu-opioid (AID 2555;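 active = primary screen hit whose calcium fluorescence ratio, in both repeats, exceeds the weak agonist control mean by 3 SD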); details: DAMGO EC20, Fluo-4 calcium flux, at 10 µM; active compounds read high
# [5] = molecular target: Short transient receptor potential channel 4 (Mus musculus) (UniProt Q9QUQ5); experiment: inhibitors of mouse TRPC4 channel, confirmation, cell-based, Fluo4, HEK293 TRPC4beta/mu-opioid (AID 2636;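 active = calcium signal cut by more than 3 SD below the full-agonist control yet still positive, in both repeats and the earlier primary screen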); details: DAMGO, Fluo4 calcium flux, at 10 µM; active compounds read high
# [6] = molecular target: Short transient receptor potential channel 4 (Mus musculus) (UniProt Q9QUQ5); experiment: inhibitors of mouse TRPC4 channel, confirmation, cell-based, second round, Fluo4, HEK293 TRPC4beta/mu-opioid, 1 µM (AID 2637;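 active = calcium signal ratio cut to more than 3 SD under the fully stimulated control mean yet still positive, in both repeats and the primary screen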); details: Fluo4 calcium flux, DAMGO, at 1 µM; active compounds read high
# [7] = molecular target: Short transient receptor potential channel 4 (Mus musculus) (UniProt Q9QUQ5); experiment: mouse TRPC4 channel activators, dose response, cell-based, HEK293 TRPC4/mu-opioid, Fluo-4 calcium (AID 434937;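 active = primary screen activator hit with a dose response curve and TRPC4 channel activation at any tested dose; inactive = no activation, no dose response, or not a primary hit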)
# [8] = molecular target: Short transient receptor potential channel 4 (Mus musculus) (UniProt Q9QUQ5); experiment: TRPC4 positive allosteric modulators, dose response, cell-based, HEK293 TRPC4/mu-opioid, Fluo-4 calcium, EC20 DAMGO (AID 434941;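 active = earlier screen potentiator hit that boosts the TRPC4 ion channel at some dose, with a dose response; inactive = no potentiation, no dose response, or not a prior hit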;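 also: calcium entry triggered by an EC20 dose of DAMGO at the co-expressed mu-opioid receptor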)
# [9] = molecular target: Short transient receptor potential channel 4 (Mus musculus) (UniProt Q9QUQ5); experiment: mouse TRPC4 channel inhibitors, dose response, cell-based, HEK293 TRPC4/mu-opioid, Fluo-4 calcium (AID 434942;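 active = primary screen inhibitor hit that blocks the TRPC4 channel at some tested dose, yielding a dose curve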)
# [10] = molecular target: Short transient receptor potential channel 6 (Mus musculus) (UniProt Q61143); experiment: inhibition of mouse TRPC6 channel, confirmation, selectivity assay for TRPC4 inhibitor project, cell-based, HEK293, membrane potential dye, duplicate (AID 434948;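 active = active in primary screen and both duplicates, each dropping signal beyond three positive-control SD with fluorescence still positive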); details: HEK293 TRPC6, membrane potential dye fluorescence, at 10 µM, stimulated with maximal-effect acetylcholine; active compounds read high
# [11] = molecular target: Short transient receptor potential channel 6 (Mus musculus) (UniProt Q61143); experiment: activation of mouse TRPC6 channel, confirmation, selectivity assay for TRPC4 activator project, cell-based, HEK293, membrane potential dye, duplicate (AID 434950;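 active = membrane potential signal rise above negative control mean plus 3 SD in both duplicates, also active in the earlier TRPC4 screen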); details: HEK293 TRPC6, membrane potential fluorescence, at 10 µM; active compounds read high
# [12] = molecular target: Short transient receptor potential channel 6 (Mus musculus) (UniProt Q61143); experiment: TRPC6 potentiation by TRPC4 potentiator hits, confirmation, selectivity assay for TRPC4 potentiator project, HEK293 cells, membrane potential dye, duplicate (AID 434952;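 active = compound raising the membrane signal above positive-control mean plus 3 SD in both repeats, and a primary screen hit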); details: HEK293 TRPC6, membrane potential dye fluorescence, at 10 µM, maximal acetylcholine added after compound; active compounds read high
# [13] = molecular target: Short transient receptor potential channel 4 (Mus musculus) (UniProt Q9QUQ5); experiment: calcium flux activators in TRPC4/5HT1a cells, counter-screen for TRPC4 activator project, cell-based, second counter screen, HEK293 TRPC4/5HT1a, Fluo-4 (AID 434977); details: Fluo-4 calcium flux, at 10 µM; active compounds read high;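 as to activation: plate controls were assay buffer for no effect and maximal serotonin response for full effect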
# [14] = calcium flux inhibitors in TRPC4/5HT1a cells, confirmation, counter-screen for TRPC4 inhibitor project, cell-based, second counter screen, HEK293 TRPC4/5HT1a, Fluo-4 (AID 434978;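 active = primary screen active whose calcium signal fell more than 3 SD beyond the full-serotonin control mean in both duplicate plates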;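 as to outcome: serotonin given first at submaximal then at maximal dose after compound preincubation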); details: Fluo-4 calcium flux, at 10 µM, serotonin added to trigger calcium flux; active compounds read high
# [15] = test system: TRPC4 (mouse), co-expressed with 5HT1a in HEK293; experiment: calcium flux potentiators in TRPC4/5HT1a cells, confirmation, counter-screen for TRPC4 potentiator project, cell-based, second counter screen, HEK293 TRPC4/5HT1a, Fluo-4 (AID 434979;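 active = signal rise over 3 SD above mean of control wells given weak agonist, in both repeats and first screen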); details: Fluo-4 calcium flux, at 10 µM, serotonin added at its EC20 dose; active compounds read high
# [16] = calcium flux activation in mu-opioid HEK293 cells, confirmation, counter-screen for TRPC4 activator project, cell-based, HEK293 mu-opioid receptor line (AID 449723;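 active = hit in primary screen, with calcium signal over 5 SD above buffer well mean in both duplicates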;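 also: counter screen cells carry the mu-opioid receptor alone and lack TRPC4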); details: Fluo-4 calcium fluorescence, at 10 µM; active compounds read high
# [17] = calcium flux enhancement in mu-opioid HEK293 cells, confirmation, counter-screen for TRPC4 allosteric potentiator project, cell-based, HEK293 mu-opioid receptor line (AID 449724;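 active = calcium signal rise more than 3 SD above the low-dose agonist control mean, in both duplicate plates and the primary screen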); details: Fluo-4 calcium flux, at 10 µM, compound added before EC20 DAMGO stimulus; active compounds read high
# Sequence of Short transient receptor potential channel 6 (Mus musculus) (Q61143 whole entry, looked up): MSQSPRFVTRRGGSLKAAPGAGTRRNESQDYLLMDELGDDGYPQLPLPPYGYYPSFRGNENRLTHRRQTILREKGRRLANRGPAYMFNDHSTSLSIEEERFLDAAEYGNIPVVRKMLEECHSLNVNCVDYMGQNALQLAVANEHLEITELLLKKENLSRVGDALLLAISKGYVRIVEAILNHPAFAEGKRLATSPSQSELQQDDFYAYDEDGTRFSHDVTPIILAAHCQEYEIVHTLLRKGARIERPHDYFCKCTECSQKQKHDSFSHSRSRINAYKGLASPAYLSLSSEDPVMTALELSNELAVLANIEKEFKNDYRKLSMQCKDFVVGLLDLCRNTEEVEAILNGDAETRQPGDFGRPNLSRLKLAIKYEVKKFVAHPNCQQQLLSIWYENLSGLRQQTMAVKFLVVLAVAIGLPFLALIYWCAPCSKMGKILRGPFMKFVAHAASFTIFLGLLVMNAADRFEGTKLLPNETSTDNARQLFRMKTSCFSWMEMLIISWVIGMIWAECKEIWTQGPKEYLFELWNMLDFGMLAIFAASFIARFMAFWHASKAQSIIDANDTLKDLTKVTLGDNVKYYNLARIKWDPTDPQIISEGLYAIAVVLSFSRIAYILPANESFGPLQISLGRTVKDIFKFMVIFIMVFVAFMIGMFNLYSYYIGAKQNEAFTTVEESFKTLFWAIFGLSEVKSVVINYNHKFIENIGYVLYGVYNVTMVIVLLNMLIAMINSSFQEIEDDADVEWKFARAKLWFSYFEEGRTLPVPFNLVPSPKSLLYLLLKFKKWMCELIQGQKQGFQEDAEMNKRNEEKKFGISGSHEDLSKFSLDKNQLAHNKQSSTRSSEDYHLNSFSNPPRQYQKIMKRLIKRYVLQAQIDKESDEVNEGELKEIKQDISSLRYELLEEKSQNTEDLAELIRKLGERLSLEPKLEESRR
# Sequence of Short transient receptor potential channel 4 (Mus musculus) (Q9QUQ5 whole entry, looked up): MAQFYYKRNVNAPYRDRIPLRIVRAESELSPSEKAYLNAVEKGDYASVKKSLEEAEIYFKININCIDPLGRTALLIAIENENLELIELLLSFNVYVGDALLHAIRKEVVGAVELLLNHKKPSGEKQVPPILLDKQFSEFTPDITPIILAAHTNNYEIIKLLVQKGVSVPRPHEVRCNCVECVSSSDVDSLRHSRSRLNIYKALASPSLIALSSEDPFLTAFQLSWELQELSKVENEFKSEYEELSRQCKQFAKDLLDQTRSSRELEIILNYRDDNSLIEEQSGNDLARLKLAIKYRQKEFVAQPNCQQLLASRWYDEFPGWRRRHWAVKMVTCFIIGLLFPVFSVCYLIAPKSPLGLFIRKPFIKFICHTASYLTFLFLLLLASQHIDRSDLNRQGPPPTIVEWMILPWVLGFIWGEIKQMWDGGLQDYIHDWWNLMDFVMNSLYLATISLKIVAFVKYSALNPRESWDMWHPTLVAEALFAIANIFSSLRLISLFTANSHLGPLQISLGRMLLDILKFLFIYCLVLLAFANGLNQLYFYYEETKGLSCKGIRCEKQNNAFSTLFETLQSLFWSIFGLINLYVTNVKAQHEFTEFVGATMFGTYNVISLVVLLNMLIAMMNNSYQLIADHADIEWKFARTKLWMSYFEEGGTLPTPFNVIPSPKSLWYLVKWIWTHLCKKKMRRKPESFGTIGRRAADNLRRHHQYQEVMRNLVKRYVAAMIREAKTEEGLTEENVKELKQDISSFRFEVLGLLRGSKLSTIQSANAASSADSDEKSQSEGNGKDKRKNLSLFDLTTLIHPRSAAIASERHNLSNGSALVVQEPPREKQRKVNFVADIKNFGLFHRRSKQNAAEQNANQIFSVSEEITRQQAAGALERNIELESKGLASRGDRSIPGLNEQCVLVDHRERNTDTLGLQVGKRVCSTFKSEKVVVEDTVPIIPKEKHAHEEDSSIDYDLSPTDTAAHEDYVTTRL
smiles,measurement,setting,value
Cc1cccc(Cn2c(=O)c3c(nc4n3CCCN4Cc3ccccc3)n(C)c2=O)c1,outcome,[1],inactive
same,outcome,[2],inactive
same,potentiation,[3],14% (active)
same,potentiation,[4],120% (active)
same,outcome,[5],inactive
same,outcome,[6],inactive
same,outcome,[7],inactive
same,outcome,[8],inactive
same,outcome,[9],inactive
same,outcome,[10],inactive
same,outcome,[11],inactive
same,outcome,[12],inactive
same,outcome,[13],inactive
same,outcome,[14],inactive
same,potentiation,[15],75.2% (active)
same,outcome,[16],inactive
same,outcome,[17],inactive
Cc1cc(C)c(C(=O)c2ccc(C(=O)N3CCCCC3)cc2)c(C)c1,outcome,[1],inactive
same,outcome,[2],inactive
same,outcome,[3],inactive
same,outcome,[4],inactive
same,outcome,[5],inactive
same,outcome,[6],inactive
same,outcome,[7],inactive
same,outcome,[8],inactive
same,outcome,[9],inactive
same,outcome,[10],inactive
same,outcome,[11],inactive
same,outcome,[12],inactive
same,outcome,[13],inactive
same,outcome,[14],inactive
same,outcome,[15],inactive
same,outcome,[16],inactive
same,outcome,[17],inactive
COc1ccc(C(CNC(=O)C2CC2)N(C)C)cc1 (stereo not given),outcome,[1],inactive
same,outcome,[2],inactive
same,outcome,[3],inactive
same,outcome,[4],inactive
same,outcome,[5],inactive
same,outcome,[6],inactive
same,outcome,[7],inactive
same,outcome,[8],inactive
same,outcome,[9],inactive
same,outcome,[10],inactive
same,outcome,[11],inactive
same,outcome,[12],inactive
same,outcome,[13],inactive
same,outcome,[14],inactive
same,outcome,[15],inactive
same,outcome,[16],inactive
same,outcome,[17],inactive
CCN(CC)CCn1c(=N)n(CC(O)COc2cccc(C)c2)c2ccccc21 (stereo not given),outcome,[1],inactive
same,outcome,[2],inactive
same,outcome,[3],inactive
same,outcome,[4],inactive
same,inhibition,[5],88% (active)
same,outcome,[6],inactive
same,outcome,[7],inactive
same,outcome,[8],inactive
same,outcome,[9],inactive
same,outcome,[10],inactive
same,outcome,[11],inactive
same,outcome,[12],inactive
same,outcome,[13],inactive
same,inhibition,[14],6.72% (active)
same,outcome,[15],inactive
same,outcome,[16],inactive
same,outcome,[17],inactive
CCOc1cccc(CN2CCCC(C(=O)c3cccc(C(F)(F)F)c3)C2)c1O (stereo not given),outcome,[1],inactive
same,outcome,[2],inactive
same,outcome,[3],inactive
same,outcome,[4],inactive
same,inhibition,[5],77% (active)
same,outcome,[6],inactive
same,outcome,[7],inactive
same,outcome,[8],inactive
same,outcome,[9],inactive
same,outcome,[10],inactive
same,outcome,[11],inactive
same,outcome,[12],inactive
same,outcome,[13],inactive
same,inhibition,[14],42.2% (active)
same,outcome,[15],inactive
same,outcome,[16],inactive
same,outcome,[17],inactive
C/C(=N/OCO/N=C(/C)c1ccc(F)cc1)c1ccc(F)cc1,outcome,[1],inactive
same,outcome,[2],inactive
same,outcome,[3],inactive
same,outcome,[4],inactive
same,outcome,[5],inactive
same,outcome,[6],inactive
same,outcome,[7],inactive
same,outcome,[8],inactive
same,outcome,[9],inactive
same,outcome,[10],inactive
same,outcome,[11],inactive
same,outcome,[12],inactive
same,outcome,[13],inactive
same,outcome,[14],inactive
same,outcome,[15],inactive
same,outcome,[16],inactive
same,outcome,[17],inactive
COc1ccccc1C(=O)NNC1=C(C(=O)C(F)(F)F)CCC1,activation,[1],58% (active)
same,outcome,[2],inactive
same,outcome,[3],inactive
same,outcome,[4],inactive
same,outcome,[5],inactive
same,outcome,[6],inactive
same,outcome,[7],inactive
same,outcome,[8],inactive
same,outcome,[9],inactive
same,outcome,[10],inactive
same,outcome,[11],inactive
same,outcome,[12],inactive
same,activation,[13],11% (active)
same,outcome,[14],inactive
same,outcome,[15],inactive
same,outcome,[16],inactive
same,outcome,[17],inactive
Cc1ccc(/C=N/NC(=O)CSc2nc3ccccc3n2Cc2ccccc2)o1,outcome,[1],inactive
same,outcome,[2],inactive
same,outcome,[3],inactive
same,outcome,[4],inactive
same,outcome,[5],inactive
same,outcome,[6],inactive
same,outcome,[7],inactive
same,outcome,[8],inactive
same,outcome,[9],inactive
same,outcome,[10],inactive
same,outcome,[11],inactive
same,outcome,[12],inactive
same,outcome,[13],inactive
same,outcome,[14],inactive
same,outcome,[15],inactive
same,outcome,[16],inactive
same,outcome,[17],inactive
c1ccc(Cc2nc3ccccc3n2Cc2ccccc2)cc1,outcome,[1],inactive
same,outcome,[2],inactive
same,outcome,[3],inactive
same,outcome,[4],inactive
same,outcome,[5],inactive
same,outcome,[6],inactive
same,outcome,[7],inactive
same,outcome,[8],inactive
same,outcome,[9],inactive
same,outcome,[10],inactive
same,outcome,[11],inactive
same,outcome,[12],inactive
same,outcome,[13],inactive
same,outcome,[14],inactive
same,outcome,[15],inactive
same,outcome,[16],inactive
same,outcome,[17],inactive
CCc1nc2ccccc2n1Cc1ccccc1F,outcome,[1],inactive
same,outcome,[2],inactive
same,outcome,[3],inactive
same,outcome,[4],inactive
same,outcome,[5],inactive
same,outcome,[6],inactive
same,outcome,[7],inactive
same,outcome,[8],inactive
same,outcome,[9],inactive
same,outcome,[10],inactive
same,outcome,[11],inactive
same,outcome,[12],inactive
same,outcome,[13],inactive
same,outcome,[14],inactive
same,outcome,[15],inactive
same,outcome,[16],inactive
same,outcome,[17],inactive
O=C(COC(=O)c1nc(Cl)ccc1Cl)c1ccccc1Cl,outcome,[1],inactive
same,outcome,[2],inactive
same,outcome,[3],inactive
same,outcome,[4],inactive
same,outcome,[5],inactive
same,outcome,[6],inactive
same,outcome,[7],inactive
same,outcome,[8],inactive
same,outcome,[9],inactive
same,outcome,[10],inactive
same,outcome,[11],inactive
same,outcome,[12],inactive
same,outcome,[13],inactive
same,outcome,[14],inactive
same,outcome,[15],inactive
same,outcome,[16],inactive
same,outcome,[17],inactive
COc1ccc(/C=N/NC(=O)c2ccc(F)cc2)cc1CN1CCc2cc(OC)c(OC)cc2C1C (stereo not given),outcome,[1],inactive
same,outcome,[2],inactive
same,outcome,[3],inactive
same,outcome,[4],inactive
same,inhibition,[5],86% (active)
same,outcome,[6],inactive
same,outcome,[7],inactive
same,outcome,[8],inactive
same,outcome,[9],inactive
same,outcome,[10],inactive
same,outcome,[11],inactive
same,outcome,[12],inactive
same,outcome,[13],inactive
same,outcome,[14],inactive
same,outcome,[15],inactive
same,outcome,[16],inactive
same,outcome,[17],inactive
COc1ccc(-n2ncc3c(N4CCc5ccccc54)ncnc32)cc1,outcome,[1],inactive
same,outcome,[2],inactive
same,outcome,[3],inactive
same,outcome,[4],inactive
same,outcome,[5],inactive
same,outcome,[6],inactive
same,outcome,[7],inactive
same,outcome,[8],inactive
same,outcome,[9],inactive
same,outcome,[10],inactive
same,outcome,[11],inactive
same,outcome,[12],inactive
same,outcome,[13],inactive
same,outcome,[14],inactive
same,outcome,[15],inactive
same,outcome,[16],inactive
same,outcome,[17],inactive
Cc1cccn2c(=O)c3cc(C(=O)N(C)C)n(C)c3nc12,outcome,[1],inactive
same,outcome,[2],inactive
same,outcome,[3],inactive
same,potentiation,[4],29% (active)
same,outcome,[5],inactive
same,outcome,[6],inactive
same,outcome,[7],inactive
same,outcome,[8],inactive
same,outcome,[9],inactive
same,outcome,[10],inactive
same,outcome,[11],inactive
same,outcome,[12],inactive
same,outcome,[13],inactive
same,outcome,[14],inactive
same,potentiation,[15],37.3% (active)
same,outcome,[16],inactive
same,outcome,[17],inactive
C=CCn1c(SCCN2CCCCC2)nc2c1c(=O)[nH]c(=O)n2C,outcome,[1],inactive
same,outcome,[2],inactive
same,potentiation,[3],27% (active)
same,potentiation,[4],16% (active)
same,outcome,[5],inactive
same,outcome,[6],inactive
same,outcome,[7],inactive
same,outcome,[8],inactive
same,outcome,[9],inactive
same,outcome,[10],inactive
same,outcome,[11],inactive
same,outcome,[12],inactive
same,outcome,[13],inactive
same,outcome,[14],inactive
same,potentiation,[15],20% (active)
same,outcome,[16],inactive
same,outcome,[17],inactive
